Calls of active or inactive are those of the source. Rule for the calls: active = hit-call score of the fitted dose curve at least 0.9, where 1 is the maximum; inactive = score below 0.9.
Experiment: BSK_SAg_Proliferation: Cell Proliferation Assessment in the BioMAP Diversity Plus: SAg Assay (AID 2283095)
Conditions: primary human HUVEC with PBMC
Experimental: BSK_SAg is a cell-based, multiplexed-readout assay that uses umbilical vein endothelium and peripheral blood mononuclear cells, a human vascular primary cell co-culture, with measurements taken at 24 hours after chemical dosing in a 96-well plate.BSK_SAg_Proliferation is an assay component in the BSK_SAg assay. It measures protein content, a form of viability reporter, as detected with absorbance signals by Sulforhodamine staining technology. Data from the assay component BSK_SAg_Proliferation was analyzed into 1 assay endpoint. This assay endpoint, BSK_SAg_Proliferation, was analyzed with bidirectional fitting relative to DMSO as the negative control and baseline of activity. Using a type of viability reporter, measures of total protein for gain or loss-of-signal activity can be used to understand the viability at the cellular-level. Furthermore, this assay endpoint can be referred to as a secondary readout, because this assay has produced multiple assay endpoints where this one serves a viability function. To generalize the intended target to other relatable targets, this assay endpoint is annotated to the cell cycle intended target family, where the subfamily is proliferation.
The levels of cell surface (or secreted, indicated by the prefix "s") biomarker endpoints were measured by ELISA. Overt cytotoxicity to cells in confluent adherent cultures (all systems other than the BT system) was assessed by measuring total protein levels using sulforhodamine B (SRB) staining in parallel cultures at the time of biomarker measurements, indicated as SRB endpoints. For proliferation assays for adherent cell types, individual cell types are cultured at sub-confluence and relative cell numbers quantified by SRB staining at time points optimized for each system (48 h: 3C and CASM3C systems; 72 h: BT and HDF3CGF systems; 96 h: SAg system). SRB was performed by staining cells with 0.1% SRB after fixation with 10% TCA and reading wells at 560 nm.Viability and proliferation of PBMC (T cells) was quantified by Alamar Blue reduction for the SAg and BT systems. For PBMC viability (referred to as PBMC Cytotoxicity within the assay endpoint names), cells were plated (75,000/well in a 96-well plate) and then chemical samples added for 1 h before addition of activators, SEB and TSST-1 (20 ng/mL final concentration each). Cells were incubated for 90 h. Then, Alamar Blue (20 uL/well) (Invitrogen, Cat DAL1100) was added for 6 h, and the plates were read with a fluorescence microplate reader at 546/580 nm (excitation/emission). For PBMC proliferation, cells were plated and activated as above but incubated for only 16 h prior to addition of Alamar Blue. Plates were read after 6 h.

SMILES	outcome	AC50
FC(F)=C(F)C(F)(F)C(F)(F)C(F)(F)C(F)(F)C(F)(F)C(F)(F)F	inactive	
O=S(=O)(O)c1ccc(N=Nc2c(O)ccc3cc(S(=O)(=O)O)ccc23)cc1	inactive	
CCN(CC)C(=S)SSC(=S)N(CC)CC		6.07 µM (active)
OCCC(F)(F)C(F)(F)C(F)(F)C(F)(F)F	inactive	
O=C(Cl)C(F)(F)C(F)(F)C(F)(F)C(=O)Cl	inactive	
NC(N)=O	inactive	
CCCCOC(=O)c1ccccc1	inactive	
NNC(=O)c1ccncc1	inactive	
S=P(N1CC1)(N1CC1)N1CC1		4.15 µM (active)
CCCCCCCCN(C)C	inactive	
OC(O)(C(F)C(O)(O)C(F)(F)F)C(F)(F)F		30 µM (active)
Cn1cc[nH]c1=S	inactive	
CCCCCCOC(=O)CC(CC(=O)OCCCCCC)(OC(=O)CCC)C(=O)OCCCCCC		9.76 µM (active)
OCCNCCO	inactive	
O=c1[nH]cnc2c1ncn2[C@H]1CC[C@@H](CO)O1	inactive	
FC(F)(F)COC(OCC(F)(F)F)OCC(F)(F)F	inactive	
C=CN1CCCC1=O	inactive	
CCCCCCCCCCCCCCCCOS(=O)(=O)O	inactive	
O=C1CN(N=Cc2ccc([N+](=O)[O-])o2)C(=O)N1		9.07 µM (active)
CC1(C)C(=O)N(Cl)C(=O)N1Cl	inactive	

SMILES	outcome	AC50
O=C(NO)C1(NS(=O)(=O)c2ccc(Oc3ccc(F)cc3)cc2)CCOCC1	inactive	
CC(C)c1nnc2ccc(-c3ocnc3-c3cc(F)ccc3F)cn12		12.8 µM (active)
CCOc1ccc2[nH]cc(C(=O)NCc3ccccc3)c(=O)c2n1	inactive	
CC[C@H](C)C(=O)O[C@H]1C[C@H](O)C=C2C=C[C@H](C)[C@H](CC[C@@H](O)C[C@@H](O)CC(=O)O)[C@H]21	inactive	
OC(CCl)CCl	inactive	
CNC(C)=O	inactive	
C[C@@H](Oc1ccc(CNC(=O)c2cccnc2Oc2ccc3c(c2)OCO3)c(F)c1)C(=O)O	inactive	
Cc1cccc(O)c1C	inactive	
OCc1ccccc1	inactive	
CCCCCCCCCCCCCCO		27.7 µM (active)
CCCCC(CC)C(=O)OCCOCCOCCOC(=O)C(CC)CCCC (stereo not given)		24.7 µM (active)
CCCCN1C(=O)[C@@H]([C@H](O)C2CCCCC2)NC(=O)C12CCN(Cc1ccc(Oc3ccc(C(=O)O)cc3)cc1)CC2	inactive	
OCCOCCOCCO	inactive	
c1ccc2c(c1)-c1cccc3c1c-2cc1ccccc13	inactive	
COS(C)(=O)=O	inactive	
c1ccc2ncccc2c1	inactive	
c1ccc2cc3ccccc3cc2c1	inactive	
CCCCCCCC1CCC(=O)O1 (stereo not given)	inactive	
CCCc1ccccc1	inactive	
Nc1ccn([C@@H]2O[C@H](CO)[C@@H](O)[C@@H]2O)c(=O)n1		14.1 µM (active)
